Screening data deposited in PubChem BioAssay by National Center for Advancing Translational Sciences (NCATS).
The list is not random: actives were taken first. Their share in the collection is about 6%.
D1 antag = Antagonist of Human D 1 Dopamine Receptor: qHTS; actives 3.2% (n = 360,000); AID 504652, 2011; activity change, negative = inhibition, % at 10 µM; HEK293 TREx D1 cells, calcium flux, dopamine EC80; stronger effect = lower value; D(1A) dopamine receptor (Homo sapiens), P21728; in the data active = activity change below about -30%; note: % is set by controls: 0 for no effect and ±100 for the full control effect
Target sequence (P21728 whole entry, looked up): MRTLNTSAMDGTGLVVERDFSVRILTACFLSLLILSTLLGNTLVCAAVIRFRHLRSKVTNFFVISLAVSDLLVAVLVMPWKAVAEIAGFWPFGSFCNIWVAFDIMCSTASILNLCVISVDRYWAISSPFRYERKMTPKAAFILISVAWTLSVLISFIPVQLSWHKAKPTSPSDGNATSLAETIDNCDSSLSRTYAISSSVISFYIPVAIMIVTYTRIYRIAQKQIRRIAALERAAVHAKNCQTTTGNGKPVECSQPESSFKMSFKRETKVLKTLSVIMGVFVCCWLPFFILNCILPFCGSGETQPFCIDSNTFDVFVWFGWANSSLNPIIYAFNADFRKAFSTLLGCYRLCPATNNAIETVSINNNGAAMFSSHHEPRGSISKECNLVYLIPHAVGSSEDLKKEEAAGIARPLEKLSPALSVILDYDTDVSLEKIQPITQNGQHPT
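Cells carrying a force-coupled, tetracycline-inducible human D1 receptor report calcium flux. Each well gets a 10 s baseline, compound with 180 s monitoring, then an EC80 dopamine stimulus with a second 180 s kinetic read.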
D3 ag = qHTS of D3 Dopamine Receptor Agonist: qHTS; D(3) dopamine receptor (Homo sapiens), P35462; D3R DiscoveRx beta-arrestin cells, luminescence, 90 min; max activation, %; actives 0.58% (n = 410,000); AID 652048, 2013; in the data active = max activation above about 30%; note: 0% is about no effect
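Agonist mode: compounds and dopamine controls were applied to plated cells for 90 min at 37 degrees C after an overnight attachment at 1500 cells/well. Luminescent read-out followed 30 - 60 minutes at room temperature with DiscoveRx detection reagent.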
D1 potentiator = Potentiators of Human D1 Dopamine Receptor: qHTS; D(1A) dopamine receptor (Homo sapiens), P21728; HEK293 TREx D1 cells, calcium flux, dopamine EC20 potentiation; potentiation, % at 10 µM; actives 0.036% (n = 360,000); in the data active = potentiation above about 30%; note: 0% is about no effect
D1 agonist = Allosteric Agonists of the Human D1 Dopamine Receptor: qHTS; activation, % at 2 µM; D(1A) dopamine receptor (Homo sapiens), P21728; AID 504660, 2011; actives 1% (n = 360,000); HEK293 T-REx D1 cells, calcium flux, agonist mode; in the data active = activation above about 30%; note: 0% is about no effect
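Tetracycline-induced HEK293 TREx D1 cells, force-coupled to calcium signalling, were dye-loaded with a no-wash calcium kit. Compound was pin-added after a 10 s baseline. Fluorescence was read kinetically at 1 cycle/s for 180 s, with calcium rises flagged as agonism.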
DRD3 antagonist = qHTS of D3 Dopamine Receptor Antagonist: qHTS; D(3) dopamine receptor (Homo sapiens), P35462; D3R cells, DiscoveRx beta-arrestin luminescence, antagonist mode; stronger effect = lower value; max response, negative = inhibition, %; actives 2.5% (n = 360,000); in the data active = max response below about -50%; inconclusive = no clear call, values can overlap the other calls; note: % is set by controls: 0 for no effect and ±100 for the full control effect
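Cells expressing the human receptor were seeded at 1500 cells/well, incubated overnight at 37 degrees C in 5% CO2, then exposed to library compounds with dopamine controls for 90 minutes at 37 degrees C before luminescent detection.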
Starred values were filed as active, the others as inactive; ? = inconclusive; · = no result shown.

SMILES	D1 antag	D3 ag	D1 potentiator	D1 agonist	DRD3 antagonist
O=C(OCn1nnc2ccccc2c1=O)c1cc(-c2ccccc2Cl)nc2ccccc12	4	25	-7	3	0
CCN(CC)S(=O)(=O)c1cc([N+](=O)[O-])ccc1NNC(=O)Nc1ccccc1OC	9	-5	10	9	-86*
CCNc1nc(-c2sc(NC(=O)C(C)(C)C)nc2C)c(-n2cc(-c3ccccc3)nn2)s1	·	31*	·	·	180
CC/C(=N\NS(=O)(=O)c1ccc(C)cc1)c1ccco1	16	9	5	0	0
Cc1ccc(S(C)=O)cc1-n1c(=O)n(Cc2ccccc2)c(=O)c2[nH]cnc21 (configuration not stated)	-3	-31	0	3	-104*
Clc1cnc(N/N=C/c2cccs2)c(Cl)c1	-6	-7	-5	0	32
CCc1nc2c(OCc3cc(Cl)cc(Cl)c3)cccn2c1N(C)C(=O)c1ccc(OC)cc1	·	-11	·	·	-63*
Cc1ccc(S(=O)(=O)N2C[C@H]3C(=O)C[C@@H](c4ccc(Cl)cc4)N(S(=O)(=O)c4ccc(C)cc4)[C@H]3C[C@H]2c2cccc3ccccc23)cc1	·	1	·	·	-3
CC1CCN(CCCNC(=O)COc2cc(=O)n(C)c3ccccc23)CC1	20	-7	-2	2	-75*
COC(=O)c1ccc(C(=O)OC)c(NC(=O)COC(=O)CCOc2ccc(C)cc2)c1	0	2	0	2	-62*
COc1ccc(NS(=O)(=O)c2cc3[nH]c(=O)c(=O)[nH]c3cc2C)cc1OC	-7	11	-5	3	·
COc1ccc(Cl)cc1CC1(C)C(=O)Nc2c(Cl)cccc21 (configuration not stated)	·	6	·	·	-2
CC1CCN(c2ccccc2NC(=S)NC(=O)c2cccs2)CC1	-23	-6	-3	3	-58*
CCOC(=O)/C=C/c1cc(F)c(S(=O)(=O)N2CCN(S(=O)(=O)c3ccc4c(c3)OCCO4)CC2)cc1F	-1	·	-6	0	·
C=CCn1c(=O)/c(=C/c2ccc(Cl)cc2)s/c1=C(\C#N)c1nnc2n1CCCCC2	·	1	·	·	5
COC(=O)c1ccccc1NC(=O)CCC(=O)N1CCOc2ccccc21	-12	4	-2	-2	·
CCOc1ccccc1NC(=O)c1cc2c(=O)n(Cc3cccnc3)ccc2nc1C	8	-8	-5	0	·
COc1cccc(C2CC(=O)Nc3c2c(=O)nc2c(C)cccn32)c1 (configuration not stated)	15	7	-3	0	·
COC(=O)c1ccc(NC(=O)Cn2nc(C)c3ccccc3c2=O)cc1	-9	-5	0	12	-21
CN1C(C(=O)Nc2ccc(C(=O)O)cc2)=C(O)c2ccccc2S1(=O)=O	-4	60*	0	0	-11
CCOC(=O)c1noc2nc(C)n(Cc3ccc([N+](=O)[O-])cc3)c(=O)c12	-8	4	-1	5	·
Cc1ccccc1OCC(O)Cn1nnc2ccccc21 (configuration not stated)	-55*	4	-9	20	8
CCN(Cc1nc2ccccc2c(=O)[nH]1)C(=O)c1cc(C2CC2)nn1-c1ccccc1	-18	5	4	0	2
CC(C)OCCCNc1ncnc2c1cnn2-c1ccccc1	-37*	1	-2	0	13
COc1cccc(OC2(C)CCN(Cc3ccc(-c4ccccn4)cc3)C2)c1 (configuration not stated)	·	2	·	·	?
SMILES	D1 antag	D3 ag	D1 potentiator	D1 agonist	DRD3 antagonist
CC(C)(C)C(=O)N1CCN(c2ccc(NC(=O)c3ccc([N+](=O)[O-])o3)cc2)CC1	-8	-13	-8	48*	?
Cn1c2c(c(=O)n(C)c1=O)C(C(F)(F)F)(C(F)(F)F)N=C(CCC1CCCCC1)N2	-52*	15	-8	18	23
Cc1cc(C)c(OCCCCNCc2ccccc2)c(Cl)c1	1	-59	-3	8	-76*
COc1ccccc1N1CCN(CC(O)c2ccccc2)CC1 (configuration not stated)	6	-21	-2	1	-55*
COc1ccc(CC(C)N2CCN(c3cccc(C(F)(F)F)c3)CC2)cc1OC (configuration not stated)	-6	-23	-2	1	-88*
Cc1ccc2nc(Cl)c3nnnn3c2c1	-6	-6	8	-1	-109*
CCN(C(=O)COC(=O)/C=C/c1cccc([N+](=O)[O-])c1)c1ccccc1	-10	-1	-1	2	6
Cc1cc(=O)[nH]c2c(C)cc(S(=O)(=O)NCc3ccccc3)cc12	-39*	0	-3	3	7
CCN1CCN(Cc2ccc(NC(=O)c3cc(NC(=O)C(=O)c4c[nH]c5ccccc45)cc(OC)c3)cc2C(F)(F)F)CC1	-3	-8	-2	4	-54*
CC(C)CC1C(C#N)=C(N)OC2=C1C(=O)CC(c1ccccc1)C2 (configuration not stated)	7	-16	5	1	-63*
O=C(C1=C(O)C(=O)N(CC2CCCO2)C1c1ccccc1)c1ccco1 (configuration not stated)	-6	2	12	1	8
O=C1/C(=C/c2ccccc2)CN(C(=O)CCN2CCOCC2)C/C1=C\c1ccccc1	·	-19	·	·	-77*
O=C1CC(c2ccccc2)C(C(=O)Nc2ccccc2F)N1 (configuration not stated)	-32*	1	-1	-4	-9
O=c1[nH]c2cc(C(F)(F)F)c(N3CCOCC3)cc2n(CP(=O)(O)O)c1=O	·	8	·	·	·
CCCC(c1nnnn1CC1CCCO1)N1CCN(c2ccccc2)CC1 (configuration not stated)	10	20	1	2	12
COc1ccc(OCC(=O)Nc2ccc3nn(-c4ccc(OC)cc4)nc3c2)cc1	-1	62*	2	2	·
COc1ccc(C(C)(C)NC(=O)C2CCC(=O)N(C3CCCC3)C2)cc1OC (configuration not stated)	-8	7	-13	3	3
O=C(Nc1ccc(N2CCN(C(=O)c3ccco3)CC2)cc1)c1ccc(F)cc1	3	0	-12	0	6
O=C(Nc1ccccc1)c1cc(N2CCOCC2)nc2ccccc12	-55*	2	0	1	31
COc1cc(/C=N/Nc2nc3c(c(=O)n(C)c(=O)n3C)n2Cc2ccccc2)ccc1OC(=O)c1ccco1	-7	66*	-7	1	57
